Results published in PubChem BioAssay (NCI).
This is part of a sample that, as a whole, favours compounds with a hit. Of some 83,000 tested, about 20% had one in any assay.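 Cell lines were cultured in 96-well plates, exposed to a single compound concentration, and assessed for percent growth 48 hours later.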 Activity calls are given as the source filed them. The calls were made as follows: active = growth percent below 10; inactive = the rest.

system: OVCAR-3 ovarian; experiment: NCI-60 one-dose screen, 48 h (100 = growth as untreated, 0 = no growth, -100 = all killed); conditions: 10 µM unless noted

| Structure (SMILES) | growth |
| --- | --- |
| CC(=O)n1c(/C(C#N)=C/c2ccc(N(C)C)cc2)cc2ccccc21 | 8.84% (active) |
| C[C@H]1[C@H]2C3=CC[C@@H]4[C@@]5(C)C/C(=C/c6ccco6)C(=O)C(C)(C)[C@@H]5CC[C@@]4(C)[C@]3(C)CC[C@@]2(C(=O)N2CCOCC2)CC[C@@H]1C | 55.6% (inactive) |
| Fc1ccc(Nc2ccc3c(OCCCN4CCOCC4)cccc3n2)cc1F | 85.8% (inactive) |
| COc1cccc(-c2nn(-c3ccccc3)cc2-c2ccnc(NCCNS(=O)(=O)c3ccc(C(F)(F)F)cc3)c2)c1 | 7.03% (active) |
| Cn1cnc2c1c(=O)n(CCC(=O)Nc1ccc(F)cc1)c(=O)n2C | 115% (inactive) |
| COCCNC1=C(Cl)C(=O)c2ccccc2C1=O | 116% (inactive) |
| CCCCn1c(-c2ccc(O)cc2)cn2c3c(=O)[nH]c(=O)n(C)c3nc12 | 89.8% (inactive) |
| Cc1ccc(N(CC(=O)Nc2ccc(S(=O)(=O)NC3CCN(C)CC3)cc2)S(=O)(=O)c2ccc(Cl)cc2)cc1 | 72.5% (inactive) |
| CC(=O)OC[C@]12CC[C@@H](/C(C)=N/O)[C@@H]1[C@H]1CC[C@@H]3[C@@]4(C)CCCNC(C)(C)[C@@H]4CC[C@@]3(C)[C@]1(C)CC2 | 65.7% (inactive) |
| Clc1ccc(Cn2cc(-c3nc4ccc(Br)nc4n3Cc3ccc(Cl)cc3)c3cccnc32)cc1 | 93.5% (inactive) |
| CN1CCN(CCOc2ccc(-c3cnc4c(-c5cccc(F)c5)cnn4c3)cc2)CC1 | 56.1% (inactive) |
| CN1CCN(c2nc(-c3csc(-c4cccs4)n3)cc3ccccc23)CC1 | 39.9% (inactive) |
| CCN(CC)CCCCCCNc1ccnc2cc(Cl)ccc12 | 84.6% (inactive) |
| CCCCCCCC(=O)SCC/C=C/[C@@H]1CC(=O)NCc2cccc(n2)CN(Cc2ccc(Cl)cc2)CC(=O)N[C@@H](C(C)C)C(=O)O1 | 3.13% (active) |
| c1cc(N2CCCC2)c2nc(-c3[nH]ncc3Nc3ncnc4[nH]ccc34)[nH]c2c1 | -14% (active) |
| COc1ccc(C2=NN(c3nc(-c4ccc(OC)cc4)c(C#N)c(=O)n3C)C(=O)CC2)cc1 | 104% (inactive) |
| Cc1ccc(S(=O)(=O)Nc2ccc(-c3cc(-c4cccc(F)c4)c(C#N)c(N)n3)cc2)cc1 | -79.4% (active) |
| CC(C)(C)c1ccc(OCCCCCCCN2CCNCC2)cc1 | 62% (inactive) |
| COC(=O)CNc1nc(N(C)O)nc(N(C)O)n1 | -6.47% (active) |
| COc1cc2ncnc(Nc3ccc(Oc4ccnc(C)c4)c(C)c3)c2cc1NC(=O)CC1CCSS1 (stereo unspecified) | -81.4% (active) |
| C=C(C)[C@@H]1CC[C@]2(C)[C@H](CC[C@@H]3[C@H]4[C@H]5OC[C@@]4(CCC5(C)C)CC[C@]32C)[C@@]1(C)CCCN | 76.6% (inactive) |
| c1ccc(-c2nc(Nc3ccc(-c4nc5ccccc5[nH]4)cc3)nc(N3CCOCC3)n2)cc1 | -73.4% (active) |
| CCOC(=O)C1OC1(c1ccccc1)c1ccccc1 (stereo unspecified) | 106% (inactive) |
| CCN1CCN(C(=O)[C@@]2(C)CC[C@]3(C)CC[C@]4(C)C(=CC(=O)[C@@H]5[C@@]6(C)CC[C@H](OCCC#N)C(C)(C)[C@@H]6CC[C@]54C)[C@@H]3C2)CC1 | 100% (inactive) |
| O=S(=O)(NCCNc1cc(-c2cn(-c3ccccc3)nc2-c2cccc(O)c2)ccn1)c1cccc(F)c1 | 50.8% (inactive) |
| N#CC1=C(N)Oc2ccc3ccccc3c2C1c1ccccc1 (stereo unspecified) | 18.4% (inactive) |
| COc1ccc(-c2cc(=O)oc3ccc(Cl)cc23)cc1F | 6.02% (active) |

system: HS 578T breast; experiment: as above; conditions: 10 µM unless noted

| Structure (SMILES) | growth |
| --- | --- |
| COC(=O)[C@]12CC[C@@H](C)[C@H](C)[C@@H]1C1=CC[C@@H]3[C@@]4(C)C[C@@H](OC(C)=O)[C@H](O)[C@@](C)(COC(C)=O)[C@@H]4[C@H](O)C[C@@]3(C)[C@]1(C)CC2 | -28.4% (active) |
| N#Cc1c(-c2ccco2)nc2c(c(-c3ccccc3)nn2-c2ccccc2)c1-c1ccc(O)cc1 | 53.8% (inactive) |
| CC(=O)c1c(C)[nH]c(-c2nc3ccc(N4CCN(C)CC4)cc3[nH]2)c1-c1ccc2c(c1)OCCO2 | 30.1% (inactive) |
| COc1ccc(C(=O)c2ccc(C)cc2)c(OC)c1OC | 86.9% (inactive) |
| C[C@H]1OC(=O)/C=C/[C@@H](O)[C@@H](O)CCCCCCCC[C@@H]1O | 101% (inactive) |
| COc1ccccc1-n1cnc(N)c1C(=O)c1cc(OC)c(OC)c(OC)c1 | -12.8% (active) |
| COc1ccc(/C=C(\C#N)c2cc3ccccc3n2S(C)(=O)=O)cc1 | 95.6% (inactive) |
| Cc1cccc2c1NC(=O)[C@@]21[C@H](C(=O)c2ccccc2)[C@]2(C(=O)Nc3ccccc32)[C@H]2CCCN21 | 16% [100 µM] (inactive) |
| N=c1ccc2nc3c(cc(N)c4ccccc43)oc-2c1 | -23.3% (active) |
| COc1cccc(-c2nn(-c3ccccc3)cc2-c2ccnc(NCCCNS(=O)(=O)c3ccc(Br)cc3)c2)c1 | 66.2% (inactive) |
| Cc1ccc(-c2nn(Cc3cn(-c4cc(C)nc5ccccc45)nn3)c3ncnc(N)c23)cc1 | 18.2% (inactive) |
| COc1ccc2c(c1)c1nc3cc(C)c(C)cc3nc1n2CCN(C)C | 44.6% (inactive) |
| CC(=O)n1c(/C(C#N)=C/c2ccc(N(C)C)cc2)cc2ccccc21 | 11.9% (inactive) |
| C[C@H]1[C@H]2C3=CC[C@@H]4[C@@]5(C)C/C(=C/c6ccco6)C(=O)C(C)(C)[C@@H]5CC[C@@]4(C)[C@]3(C)CC[C@@]2(C(=O)N2CCOCC2)CC[C@@H]1C | 77.9% (inactive) |
| Fc1ccc(Nc2ccc3c(OCCCN4CCOCC4)cccc3n2)cc1F | 67.5% (inactive) |
| COc1cccc(-c2nn(-c3ccccc3)cc2-c2ccnc(NCCNS(=O)(=O)c3ccc(C(F)(F)F)cc3)c2)c1 | 33.9% (inactive) |
| Cn1cnc2c1c(=O)n(CCC(=O)Nc1ccc(F)cc1)c(=O)n2C | 106% (inactive) |
| COCCNC1=C(Cl)C(=O)c2ccccc2C1=O | 105% (inactive) |
| CCCCn1c(-c2ccc(O)cc2)cn2c3c(=O)[nH]c(=O)n(C)c3nc12 | 82.6% (inactive) |
| Cc1ccc(N(CC(=O)Nc2ccc(S(=O)(=O)NC3CCN(C)CC3)cc2)S(=O)(=O)c2ccc(Cl)cc2)cc1 | 69.5% (inactive) |

| Structure (SMILES) | growth |
| --- | --- |
| CC(=O)OC[C@]12CC[C@@H](/C(C)=N/O)[C@@H]1[C@H]1CC[C@@H]3[C@@]4(C)CCCNC(C)(C)[C@@H]4CC[C@@]3(C)[C@]1(C)CC2 | 76% (inactive) |
| Clc1ccc(Cn2cc(-c3nc4ccc(Br)nc4n3Cc3ccc(Cl)cc3)c3cccnc32)cc1 | 92.7% (inactive) |
| CN1CCN(CCOc2ccc(-c3cnc4c(-c5cccc(F)c5)cnn4c3)cc2)CC1 | 77.6% (inactive) |
| CN1CCN(c2nc(-c3csc(-c4cccs4)n3)cc3ccccc23)CC1 | 71.3% (inactive) |
| CCN(CC)CCCCCCNc1ccnc2cc(Cl)ccc12 | 92.4% (inactive) |
| CCCCCCCC(=O)SCC/C=C/[C@@H]1CC(=O)NCc2cccc(n2)CN(Cc2ccc(Cl)cc2)CC(=O)N[C@@H](C(C)C)C(=O)O1 | -5.68% (active) |
| c1cc(N2CCCC2)c2nc(-c3[nH]ncc3Nc3ncnc4[nH]ccc34)[nH]c2c1 | -4.25% (active) |
| COc1ccc(C2=NN(c3nc(-c4ccc(OC)cc4)c(C#N)c(=O)n3C)C(=O)CC2)cc1 | 94.9% (inactive) |
| Cc1ccc(S(=O)(=O)Nc2ccc(-c3cc(-c4cccc(F)c4)c(C#N)c(N)n3)cc2)cc1 | 31.4% (inactive) |
| CC(C)(C)c1ccc(OCCCCCCCN2CCNCC2)cc1 | 24.9% (inactive) |
| COC(=O)CNc1nc(N(C)O)nc(N(C)O)n1 | 77.8% (inactive) |
| COc1cc2ncnc(Nc3ccc(Oc4ccnc(C)c4)c(C)c3)c2cc1NC(=O)CC1CCSS1 (stereo unspecified) | -7.37% (active) |
| C=C(C)[C@@H]1CC[C@]2(C)[C@H](CC[C@@H]3[C@H]4[C@H]5OC[C@@]4(CCC5(C)C)CC[C@]32C)[C@@]1(C)CCCN | 109% (inactive) |
| c1ccc(-c2nc(Nc3ccc(-c4nc5ccccc5[nH]4)cc3)nc(N3CCOCC3)n2)cc1 | -39.9% (active) |
| CCOC(=O)C1OC1(c1ccccc1)c1ccccc1 (stereo unspecified) | 114% (inactive) |
| CCN1CCN(C(=O)[C@@]2(C)CC[C@]3(C)CC[C@]4(C)C(=CC(=O)[C@@H]5[C@@]6(C)CC[C@H](OCCC#N)C(C)(C)[C@@H]6CC[C@]54C)[C@@H]3C2)CC1 | 83.3% (inactive) |
| O=S(=O)(NCCNc1cc(-c2cn(-c3ccccc3)nc2-c2cccc(O)c2)ccn1)c1cccc(F)c1 | 37.6% (inactive) |
| N#CC1=C(N)Oc2ccc3ccccc3c2C1c1ccccc1 (stereo unspecified) | 23.8% (inactive) |
| COc1ccc(-c2cc(=O)oc3ccc(Cl)cc23)cc1F | 20.1% (inactive) |
